Data as given in the supplement of paper PMC10849652.
Of roughly 8,800 targets only a part is listed; those with a hit were picked by preference. About 0.5% of all pairs of compound and target were hits.

Compound: C1CCN(C1)C(=O)NC2=CC=CC(=C2)NC3=NC=C(C(=N3)NCCC4=CN=CN4)Br
Assay: log2 fold change, soluble protein after heating vs DMSO (PISA); higher = thermal stabilisation; K562 lysate, 10 uM; active = over 0.2 and 3.5 SD of the protein, either way, in both replicates (recomputed)
In short: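 The values are log-two fold changes in thermal stability compared with solvent controls and come from duplicates. They were obtained by TMTpro 16plex LC-MS/MS, with channel sums equalised, on the supernatant after 21,000xg for 90 min. That supernatant came from crude K562 extract at 1 mg/mL protein treated with 10 μM compound for 30 min, heated for 3 min across 48°C-58°C, pooled and brought to 0.5% NP-40 at 4°C.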

Chain of UniProt O15027 (O15027 whole entry, looked up): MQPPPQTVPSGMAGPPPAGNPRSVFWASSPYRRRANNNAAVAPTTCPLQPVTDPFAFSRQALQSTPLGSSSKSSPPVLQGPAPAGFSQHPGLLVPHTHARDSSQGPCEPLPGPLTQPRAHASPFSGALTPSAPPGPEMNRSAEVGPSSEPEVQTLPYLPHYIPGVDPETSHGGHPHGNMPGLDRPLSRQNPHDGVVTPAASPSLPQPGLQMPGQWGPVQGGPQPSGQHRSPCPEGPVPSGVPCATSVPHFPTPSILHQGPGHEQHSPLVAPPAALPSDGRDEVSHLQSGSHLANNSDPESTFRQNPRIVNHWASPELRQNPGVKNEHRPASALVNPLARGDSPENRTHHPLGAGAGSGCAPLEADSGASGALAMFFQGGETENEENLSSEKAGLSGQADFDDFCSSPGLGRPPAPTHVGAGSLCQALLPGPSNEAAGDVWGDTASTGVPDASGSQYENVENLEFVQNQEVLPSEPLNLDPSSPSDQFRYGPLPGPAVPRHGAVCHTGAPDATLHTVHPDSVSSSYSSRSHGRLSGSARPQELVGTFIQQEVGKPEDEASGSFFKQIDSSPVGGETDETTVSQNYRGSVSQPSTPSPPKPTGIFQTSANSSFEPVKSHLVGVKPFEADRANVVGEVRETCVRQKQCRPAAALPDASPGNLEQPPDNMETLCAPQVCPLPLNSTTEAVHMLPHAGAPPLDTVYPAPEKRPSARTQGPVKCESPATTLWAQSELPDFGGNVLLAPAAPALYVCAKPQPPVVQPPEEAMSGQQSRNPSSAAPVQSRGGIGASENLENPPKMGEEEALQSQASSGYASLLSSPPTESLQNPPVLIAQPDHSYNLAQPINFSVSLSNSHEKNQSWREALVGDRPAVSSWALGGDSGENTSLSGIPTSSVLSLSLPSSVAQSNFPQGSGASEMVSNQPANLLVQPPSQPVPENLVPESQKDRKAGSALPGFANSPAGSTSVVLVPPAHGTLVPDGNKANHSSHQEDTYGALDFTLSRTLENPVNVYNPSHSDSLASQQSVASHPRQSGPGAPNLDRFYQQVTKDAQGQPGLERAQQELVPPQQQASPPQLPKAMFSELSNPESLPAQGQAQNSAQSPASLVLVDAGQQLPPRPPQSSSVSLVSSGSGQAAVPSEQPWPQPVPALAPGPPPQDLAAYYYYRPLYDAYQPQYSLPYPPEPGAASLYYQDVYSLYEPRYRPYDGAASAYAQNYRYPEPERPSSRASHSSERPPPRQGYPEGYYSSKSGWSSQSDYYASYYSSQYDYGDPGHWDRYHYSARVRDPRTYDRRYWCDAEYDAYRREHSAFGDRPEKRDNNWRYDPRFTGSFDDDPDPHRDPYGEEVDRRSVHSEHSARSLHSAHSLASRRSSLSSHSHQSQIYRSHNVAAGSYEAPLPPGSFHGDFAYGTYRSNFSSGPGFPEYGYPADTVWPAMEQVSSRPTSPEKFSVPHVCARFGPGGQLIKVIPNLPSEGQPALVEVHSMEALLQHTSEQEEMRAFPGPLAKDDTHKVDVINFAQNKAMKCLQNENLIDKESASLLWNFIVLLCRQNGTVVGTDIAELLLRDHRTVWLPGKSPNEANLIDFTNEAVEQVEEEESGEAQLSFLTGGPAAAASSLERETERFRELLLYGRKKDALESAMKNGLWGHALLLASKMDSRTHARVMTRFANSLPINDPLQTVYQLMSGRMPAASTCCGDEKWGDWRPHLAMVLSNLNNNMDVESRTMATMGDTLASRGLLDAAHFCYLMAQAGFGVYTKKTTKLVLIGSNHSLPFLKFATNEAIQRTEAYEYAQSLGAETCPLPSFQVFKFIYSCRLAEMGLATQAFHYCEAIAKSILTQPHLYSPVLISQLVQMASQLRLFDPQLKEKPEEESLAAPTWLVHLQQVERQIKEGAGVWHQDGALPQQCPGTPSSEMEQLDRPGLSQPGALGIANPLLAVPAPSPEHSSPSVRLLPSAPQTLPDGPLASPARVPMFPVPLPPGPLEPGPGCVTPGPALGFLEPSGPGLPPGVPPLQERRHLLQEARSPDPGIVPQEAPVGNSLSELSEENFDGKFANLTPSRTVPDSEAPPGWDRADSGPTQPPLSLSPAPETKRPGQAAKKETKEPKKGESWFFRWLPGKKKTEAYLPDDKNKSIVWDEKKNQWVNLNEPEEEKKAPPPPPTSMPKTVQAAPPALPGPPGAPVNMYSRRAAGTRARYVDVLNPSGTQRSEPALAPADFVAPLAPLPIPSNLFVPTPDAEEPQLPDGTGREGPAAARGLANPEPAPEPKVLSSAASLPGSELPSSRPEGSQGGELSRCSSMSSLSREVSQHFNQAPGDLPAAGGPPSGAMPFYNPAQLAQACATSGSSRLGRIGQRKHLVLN
Chain of UniProt P23443 (P23443 whole entry, looked up): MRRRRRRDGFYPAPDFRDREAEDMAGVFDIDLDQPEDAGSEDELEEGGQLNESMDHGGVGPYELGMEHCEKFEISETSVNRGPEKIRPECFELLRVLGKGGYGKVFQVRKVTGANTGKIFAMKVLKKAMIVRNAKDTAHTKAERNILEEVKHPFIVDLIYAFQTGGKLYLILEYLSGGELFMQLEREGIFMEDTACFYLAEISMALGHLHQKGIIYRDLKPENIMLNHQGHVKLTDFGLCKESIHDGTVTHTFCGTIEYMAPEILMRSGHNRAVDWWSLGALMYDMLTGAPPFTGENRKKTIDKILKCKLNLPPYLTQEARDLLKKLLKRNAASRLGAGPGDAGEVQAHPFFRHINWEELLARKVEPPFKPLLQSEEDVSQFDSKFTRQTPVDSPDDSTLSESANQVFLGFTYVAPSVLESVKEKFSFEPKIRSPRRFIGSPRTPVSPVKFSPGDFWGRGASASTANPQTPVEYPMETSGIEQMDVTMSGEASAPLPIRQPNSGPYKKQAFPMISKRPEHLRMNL
Chain of UniProt P40938 (P40938 whole entry, looked up): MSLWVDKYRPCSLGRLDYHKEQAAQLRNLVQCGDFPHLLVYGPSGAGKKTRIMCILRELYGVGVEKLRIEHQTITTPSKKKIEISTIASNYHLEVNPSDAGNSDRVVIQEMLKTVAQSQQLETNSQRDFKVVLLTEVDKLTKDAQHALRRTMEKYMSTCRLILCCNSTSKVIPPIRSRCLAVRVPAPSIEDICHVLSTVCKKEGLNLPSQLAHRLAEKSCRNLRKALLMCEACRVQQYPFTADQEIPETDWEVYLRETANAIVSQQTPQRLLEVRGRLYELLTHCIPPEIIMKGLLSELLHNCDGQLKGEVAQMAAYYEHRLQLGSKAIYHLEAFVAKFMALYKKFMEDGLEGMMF
Chain of UniProt Q15283 (Q15283 whole entry, looked up): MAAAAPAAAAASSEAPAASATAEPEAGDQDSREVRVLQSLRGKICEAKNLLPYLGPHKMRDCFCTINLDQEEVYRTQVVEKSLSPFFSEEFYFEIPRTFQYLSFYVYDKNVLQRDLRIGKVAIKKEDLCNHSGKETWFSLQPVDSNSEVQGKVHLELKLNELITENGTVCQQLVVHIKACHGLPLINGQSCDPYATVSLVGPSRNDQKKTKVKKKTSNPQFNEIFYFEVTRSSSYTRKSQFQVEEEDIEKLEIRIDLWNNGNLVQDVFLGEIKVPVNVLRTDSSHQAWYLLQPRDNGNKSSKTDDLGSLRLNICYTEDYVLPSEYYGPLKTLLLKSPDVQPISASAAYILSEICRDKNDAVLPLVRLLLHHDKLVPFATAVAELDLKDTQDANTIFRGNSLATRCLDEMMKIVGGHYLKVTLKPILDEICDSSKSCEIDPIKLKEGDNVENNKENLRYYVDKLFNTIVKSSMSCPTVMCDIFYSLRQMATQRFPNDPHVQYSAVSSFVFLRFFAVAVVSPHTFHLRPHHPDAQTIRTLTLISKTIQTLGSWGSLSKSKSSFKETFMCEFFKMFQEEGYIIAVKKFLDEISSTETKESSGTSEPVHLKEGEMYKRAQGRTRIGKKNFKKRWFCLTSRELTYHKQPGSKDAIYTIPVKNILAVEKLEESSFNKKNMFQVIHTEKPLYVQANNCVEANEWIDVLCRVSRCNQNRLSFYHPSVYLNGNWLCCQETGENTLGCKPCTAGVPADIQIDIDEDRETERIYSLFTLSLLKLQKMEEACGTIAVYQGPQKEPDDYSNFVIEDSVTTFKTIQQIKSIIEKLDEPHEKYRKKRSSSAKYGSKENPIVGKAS
Chain of UniProt Q96EE3 (Q96EE3 whole entry, looked up): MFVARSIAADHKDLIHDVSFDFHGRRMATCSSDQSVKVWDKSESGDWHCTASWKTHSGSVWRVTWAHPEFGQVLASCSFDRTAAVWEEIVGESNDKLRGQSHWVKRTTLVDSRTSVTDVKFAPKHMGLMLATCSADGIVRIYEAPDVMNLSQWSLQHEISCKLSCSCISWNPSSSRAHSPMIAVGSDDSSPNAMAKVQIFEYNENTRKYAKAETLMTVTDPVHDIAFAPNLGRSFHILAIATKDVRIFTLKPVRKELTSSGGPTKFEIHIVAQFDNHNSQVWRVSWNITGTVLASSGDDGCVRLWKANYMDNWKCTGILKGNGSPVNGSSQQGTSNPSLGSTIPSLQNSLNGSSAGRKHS
Chain of UniProt Q9BTD8 (Q9BTD8 whole entry, looked up): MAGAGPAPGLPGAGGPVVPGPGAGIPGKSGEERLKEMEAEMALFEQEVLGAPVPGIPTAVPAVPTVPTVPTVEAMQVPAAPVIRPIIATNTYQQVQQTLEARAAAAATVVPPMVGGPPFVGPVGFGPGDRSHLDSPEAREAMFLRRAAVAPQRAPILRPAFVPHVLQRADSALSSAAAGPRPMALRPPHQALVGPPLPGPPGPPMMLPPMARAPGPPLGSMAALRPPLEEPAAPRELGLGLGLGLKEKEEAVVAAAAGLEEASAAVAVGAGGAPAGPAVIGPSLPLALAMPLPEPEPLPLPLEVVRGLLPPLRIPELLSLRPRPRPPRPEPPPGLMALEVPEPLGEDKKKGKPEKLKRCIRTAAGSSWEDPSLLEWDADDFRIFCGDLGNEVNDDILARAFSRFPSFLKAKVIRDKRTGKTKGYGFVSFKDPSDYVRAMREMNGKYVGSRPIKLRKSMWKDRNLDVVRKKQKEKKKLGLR

log2 fold change, inactive:
SEC62 (UniProt Q99442) -0.017, RPL28 (UniProt P46779) -0.003, SBF1 isoform 4 (UniProt O95248) 0.028, SEC16A isoform 5 (UniProt O15027) -0.022, SEH1L isoform 1 (UniProt Q96EE3) -0.025, RDH14 (UniProt Q9HBH5) 0.036, RFC3 (UniProt P40938) -0.002, RAB1B (UniProt Q9H0U4) 0.014, RRAGA (UniProt Q7L523) -0.062, RAB3IL1 (UniProt E9PK89) -0.034, RBM42 (UniProt Q9BTD8) -0.017, RBSN (UniProt Q9H1K0) 0.015, RAC2 (UniProt P15153) 0.069, RSU1 (UniProt Q15404) 0.009, RPL37A (UniProt P61513) 0.039, QRSL1 (UniProt Q9H0R6) -0.017, RBBP8 isoform 2 (UniProt Q99708) -0.017, RASA2 (UniProt Q15283) -0.024, RIOK3 (UniProt O14730) 0.016, RMC1 (UniProt Q96DM3) -0.001, RPS6KB1 (UniProt P23443) 0.085, RCAN1 (UniProt P53805) -0.095, RNF40 (UniProt O75150) 0.011
